Measurements as given in PubChem BioAssay (NCATS).
Inconclusive results are not listed. A number with no mark means an inactive call. The call rests on the fitted dose curve; in most records, active means well fitted activation curve with a large enough effect; inconclusive means small, poorly fitted or top-dose-only effect; inactive means flat fitted curve, though single readings scatter.

Test: Primary redox qHTS assay for identification of artifact compounds. (AID 1845223);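 further: 0% = DMSO and 100% = reference compound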
Settings: Amplex Red/HRP redox cycling with DTT, fluorescence; series mostly up to 53.8 µM; redox activity (% of DA3003): at the top concentration
Procedure, shortened: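 Amplex Red (25 uM) and HRP (250 mU/mL) in HBSS, with compounds for 15 min, then 250 uM DTT for 30 min, room temperature, dark. Fluorescence 525/598 nm read; normalized to DMSO and 10 uM DA3003; Hill fit.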

In order of falling “redox activity (% of DA3003)” value:
1. COC(=O)C1=CO[C@@H](O[C@@H]2O[C@H](CO)[C@@H](O)[C@H](O)[C@H]2O)[C@H]2[C@@H]1C=C[C@]21C=C([C@H](C)OC(=O)/C=C/c2ccc(O)cc2)C(=O)O1  5.39% [at 25.6 µM]
2. C/C=C\NC(=O)C1NC(=O)C(CC(N)=O)NC(=O)C(NC(=O)C(=O)C(C)CC)Cc2ccc(O)c(c2)-c2cccc3c2NC(=O)C3(O)C1O (stereo not drawn)  -1.77% [at 25.6 µM]

In order of falling “redox activity (% of DA3003)” value:
1. COc1cc(C2OC(c3ccc(OC)c(OC)c3)C(C)C2C)ccc1O (stereo not drawn)  11.2%
2. C[C@@H](N[C@H]1CCCC[C@@H]1NC(=O)c1ccc(Cl)cc1)c1cccc2ccccc12  7.12%
3. CC(C)Nc1nc(Nc2ccccc2)nc(-c2ccccc2)n1  -0.0331%
4. C=C1C(=O)O[C@H]2CC(=C)[C@H]3CC[C@@](C)(O)[C@@H]3CC12 (stereo partly drawn)  -0.563%
5. CCOc1ccc(-n2c([C@@H](C)N(Cc3cccnc3)C(=O)Cc3ccc(OC(F)(F)F)cc3)nc3ncccc3c2=O)cc1  -1.83%
6. C=C1C(=O)OC2/C=C(\C)CC3C=C(CC/C=C(\C)CCC12)C(=O)O3 (stereo not drawn)  -11.4%
